Bioassay records deposited in PubChem by National Center for Advancing Translational Sciences (NCATS).
In the library only some 12% were active in any assay of this set; here they are far more common.
G9a inh: inhibitors of human histone lysine methyltransferase G9a; Potency, µM (highest dose often 102 µM), hits mostly inhibitors; actives 8.8% (n = 350,000); AID 504332; G9a H3K9 monomethylation, AlphaScreen, 2 h; also: nearly all actives have a fitted effect of over 75% in size
Target sequence (Q96KQ7 913-1193 limits assumed): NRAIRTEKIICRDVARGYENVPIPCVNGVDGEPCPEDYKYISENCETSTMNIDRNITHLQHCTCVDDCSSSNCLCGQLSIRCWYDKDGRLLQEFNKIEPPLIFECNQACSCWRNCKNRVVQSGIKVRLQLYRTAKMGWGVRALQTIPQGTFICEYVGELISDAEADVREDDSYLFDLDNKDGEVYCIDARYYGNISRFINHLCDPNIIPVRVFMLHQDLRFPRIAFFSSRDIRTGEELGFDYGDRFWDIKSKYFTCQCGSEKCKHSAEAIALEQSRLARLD
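Readings reflect AlphaScreen signal from monomethyl-H3K9 antibody detection. HMT at 20 nM; substrate b-H3K9 500 nM; cofactor SAM 20 uM; 2 h RT reaction; compounds tested as titrations in qHTS with 15 min preincubation.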
HP1b binding inh: HP1-beta chromodomain-methylated histone interaction inhibition; P83916; Potency, µM (top dose mostly 114 µM), most hits filed as inhibitors; actives 0.56% (n = 390,000); AlphaScreen HP1-beta / biotin-H3K9me3 peptide binding; also: nearly all actives have a fitted effect of over 70% in size
Target sequence (P83916 whole entry, looked up): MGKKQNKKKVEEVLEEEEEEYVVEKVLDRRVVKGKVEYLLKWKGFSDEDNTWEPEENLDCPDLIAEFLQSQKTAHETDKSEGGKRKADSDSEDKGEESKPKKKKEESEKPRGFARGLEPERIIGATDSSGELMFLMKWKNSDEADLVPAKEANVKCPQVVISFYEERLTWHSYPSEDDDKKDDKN
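Compound inhibition of the preformed complex between 50 nM HP1-beta and 50 nM biotinylated H3K9me3 peptide was read by AlphaScreen. Buffer was PBS pH 7.4 with 0.01% Tween-20. Incubations ran 30 min at room temperature, with 10 ug/mL donor/acceptor beads.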
Sfp PPTase inh: blocks B. subtilis Sfp PPTase activity; Q9F4F7; Biochemical Sfp PPTase activity, qHTS; Potency, µM, most hits filed as inhibitors; actives 3.5% (n = 310,000);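 also: the enzyme is Sfp with the accession as filed and its product quenches rhodamine fluorescence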
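Fluorescence-quenching assay with 15 nM Sfp, 5 uM rhodamine-CoA and 12.5 uM BHQ-2-labelled ybbR peptide in pH 7.6 Hepes/MgCl2 buffer. Enzyme was pre-incubated with compound for 15 min at room temperature. Rate was taken from the 30-min fluorescence change (525/598 nm).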
PLK1 PBD inh: blocks phosphopeptide binding to human PLK1 polo-box domain; AID 720504; actives 2.8% (n = 360,000); P53350; Potency, µM, actives largely listed as inhibitors; Plk1 PBD binding of FITC phosphopeptide, fluorescence polarization; also: series mostly up to about 57 µM; nearly all actives have a fitted effect of over 65% in size
JMJD2A Tudor: blocks the human JMJD2A Tudor domain; O75164; AlphaScreen JMJD2A-Tudor / H3K4me3 peptide binding; Potency, µM (top dose mostly 114 µM), hits mostly inhibitors; actives 4.4% (n = 390,000); AID 504339; also: nearly all actives have a fitted effect of over 50% in size
BAZ2B inh: blocks human BAZ2B | Q9UIF8 | AlphaScreen BAZ2B-H3K14Ac peptide displacement | Potency, µM (titrated, usually from 114 µM), usual class: inhibitors | actives 4.4% (n = 360,000); also: nearly all actives have a fitted effect of over 60% in size
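BAZ2B 50 nM plus b-H3(5-23)K14Ac 50 nM, PBS pH 7.4/0.01% Tween-20, 30 min RT; compound added (max 110 uM), 30 min RT; streptavidin donor/Ni-chelate acceptor beads 10 ug/mL final, 20 min dark; AlphaScreen read.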
Hits are given with their value; – = inactive; ? = inconclusive; · = no result given; [ ] = remark or other dose. Calls follow the shape of the dose curve; as a rule, active = well fitted curve in the direction sought with a large enough effect; inconclusive = small, poorly fitted or top-dose-only effect, or another doubt; inactive = no such curve, though single readings can be large; an effect the other way counts as inactive or inconclusive.

SMILES	G9a inh	HP1b binding inh	Sfp PPTase inh	PLK1 PBD inh	JMJD2A Tudor	BAZ2B inh
CC(C)NC(=O)N[C@H]1C=C[C@H](CC(=O)NCc2ccc(Oc3ccccc3)cc2)O[C@@H]1CO	·	·	·	–	·	·
CCn1c(=O)cc(OCC(=O)N2CCN(c3ccc(OC)cc3)CC2)c2ccccc21	–	–	·	·	–	?
Cc1ccsc1-c1cc2nc(NCCCN(C)C)n(C)c(=O)c2s1	·	·	·	–	·	·
O=C(CN1CCN(c2nc(-c3ccc(Cl)cc3)cs2)CC1)NCc1ccco1	–	–	–	–	–	–
Cc1cs/c(=N\N=C\c2ccccc2)n1Cc1ccco1	14µM	?	–	–	35µM	13µM
Cc1ccc2c(c1)nnn2C1CCN(S(=O)(=O)c2ccc(C(=O)N3C(C)CCCC3C)cc2)CC1 (stereo unspecified)	25.1µM	–	–	–	50.1µM	?
Cn1c(=S)[nH]c2cc(C(=O)N3CCN(C(=O)c4ccccc4)CC3)ccc2c1=O	·	–	·	·	79.4µM	·
CC(=O)CSc1ncnc2c1cnn2-c1ccccc1	–	–	–	23.8µM	–	–
N/C(=N\OC(=O)COc1ccc2ccccc2c1Br)c1ccncc1	–	·	44.7µM	·	·	–
NC1=NC(=O)/C(=C\c2ccco2)S1	–[12.7 µM]	56µM	35µM	–	50µM	79µM
CC(C)(C)c1ccc(-c2nc(SCCOc3ccc(Cl)cc3)n3[nH]c(=O)cc3n2)cc1	–	–	·	·	?	50µM
COc1ccc(CNC2CCCc3ccccc32)cc1OC (stereo unspecified)	?	–	–	?	11.2µM	70.8µM
CC12C(=O)N(Cc3ccco3)C(=O)C1C1c3ccccc3C2c2ccccc21 (stereo unspecified)	–	–	–	–	?	–
COc1ccc2cc(CNc3ccc(C)cc3)c(=O)n(CC(=O)Nc3ccc(C)cc3Cl)c2c1	–	–	·	·	–	–
COc1ccc(-c2[nH]ncc2CN2CCC(OCc3cccnc3)CC2)c(F)c1	·	–	–	–	–	–
O=C(N/N=C/c1cc2c(cc1Br)OCO2)c1c[nH]c2ccccc12	–	–	–	–	–	–
Cc1ccc(C(=O)C2=C(O)C(=O)N(Cc3ccccc3)C2c2cccnc2)o1 (stereo unspecified)	50.1µM	–	–	?	50.1µM	–
CC1CCC(NC(=O)c2ccc3c(c2)N(Cc2cccc(Cl)c2)C(=O)c2ccccc2S3(=O)=O)CC1 (stereo unspecified)	–	–	·	·	–	–
COCCN(Cc1nc2ccccc2c(=O)[nH]1)C(=O)COc1ccccc1-c1ccccc1	–[0.501 µM]	–	·	–	–	–
COc1ccc([N+](=O)[O-])cc1NS(=O)(=O)c1ccccc1	0.79µM	–	–	?	–	–
O=[N+]([O-])c1ccccc1NC(=S)N/N=C/c1ccc(O)c(O)c1	·	8.9µM	–	12µM	?	10µM
COc1ccc(N2CCN(S(=O)(=O)c3ccc4oc(=O)c5ncn(C)c5c4c3)CC2)cc1	–	–	·	·	–	–
O=C(Oc1ccccc1F)c1ccc2c(=O)n3c(nc2c1)CCC3	63.1µM	–	·	–	–	–
CCCNC(=O)c1ccc(N2CCC3(CC2)CC(c2cccc(Br)c2)=NO3)c(NC(=O)c2cccc(C)c2)c1	–[2.33 µM]	–	·	–	–	–
CCN1CCN(C(CNS(=O)(=O)c2ccc(Cl)cc2)c2cccnc2)CC1 (stereo unspecified)	79.4µM	–	–	–	–	–
SMILES	G9a inh	HP1b binding inh	Sfp PPTase inh	PLK1 PBD inh	JMJD2A Tudor	BAZ2B inh
COc1ccc([N+](=O)[O-])cc1NC(=O)CCN1CCN(C)CC1	–	–	–	–	–	–
CC1(C)OC(C(O)(c2cc(F)c(F)c(F)c2)c2cc(F)c(F)c(F)c2)C(C(O)(c2cc(F)c(F)c(F)c2)c2cc(F)c(F)c(F)c2)O1 (stereo unspecified)	·	·	–	·	·	·
COC(=O)c1cc(S(=O)(=O)NCc2ccc(S(N)(=O)=O)cc2)oc1C	–	–	–	–	–	–
O=C(CSc1nnc(SCc2ccc(Cl)cc2)s1)N/N=C/c1ccc(C(=O)O)cc1	·	–	–	67µM	–	–
COC(=O)c1c(C(=O)OC)c2ccccn2c1C(=O)c1ccccc1	–	–	–	–	–	–
COc1cc(CNCc2ccccn2)ccc1OCC(=O)NC(C)(C)C	–	–	–	–	?	50µM
CC(C)(C)c1ccc(C(=O)NCCC(=O)NCc2cccs2)cc1	–	–	–	27µM	?	–
